Out of some 340,000 compounds screened, about 1,000 (0.29%) were called active.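 Rule for the calls: active = fluorescence-ratio B-score plate-corrected deviation score at least 3 library SD below zero, with starting fluorescence score within 5 deviations; inactive = the rest.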 Many of the other results were omitted from the sample, so actives are more common in it than they were.

For ten molecules, B-score results are on record in PubChem BioAssay AID623877 (Johns Hopkins Ion Channel Center, 2012).

Sequence of Anoctamin-1 (Mus musculus) (Q8BHY3 whole entry, looked up): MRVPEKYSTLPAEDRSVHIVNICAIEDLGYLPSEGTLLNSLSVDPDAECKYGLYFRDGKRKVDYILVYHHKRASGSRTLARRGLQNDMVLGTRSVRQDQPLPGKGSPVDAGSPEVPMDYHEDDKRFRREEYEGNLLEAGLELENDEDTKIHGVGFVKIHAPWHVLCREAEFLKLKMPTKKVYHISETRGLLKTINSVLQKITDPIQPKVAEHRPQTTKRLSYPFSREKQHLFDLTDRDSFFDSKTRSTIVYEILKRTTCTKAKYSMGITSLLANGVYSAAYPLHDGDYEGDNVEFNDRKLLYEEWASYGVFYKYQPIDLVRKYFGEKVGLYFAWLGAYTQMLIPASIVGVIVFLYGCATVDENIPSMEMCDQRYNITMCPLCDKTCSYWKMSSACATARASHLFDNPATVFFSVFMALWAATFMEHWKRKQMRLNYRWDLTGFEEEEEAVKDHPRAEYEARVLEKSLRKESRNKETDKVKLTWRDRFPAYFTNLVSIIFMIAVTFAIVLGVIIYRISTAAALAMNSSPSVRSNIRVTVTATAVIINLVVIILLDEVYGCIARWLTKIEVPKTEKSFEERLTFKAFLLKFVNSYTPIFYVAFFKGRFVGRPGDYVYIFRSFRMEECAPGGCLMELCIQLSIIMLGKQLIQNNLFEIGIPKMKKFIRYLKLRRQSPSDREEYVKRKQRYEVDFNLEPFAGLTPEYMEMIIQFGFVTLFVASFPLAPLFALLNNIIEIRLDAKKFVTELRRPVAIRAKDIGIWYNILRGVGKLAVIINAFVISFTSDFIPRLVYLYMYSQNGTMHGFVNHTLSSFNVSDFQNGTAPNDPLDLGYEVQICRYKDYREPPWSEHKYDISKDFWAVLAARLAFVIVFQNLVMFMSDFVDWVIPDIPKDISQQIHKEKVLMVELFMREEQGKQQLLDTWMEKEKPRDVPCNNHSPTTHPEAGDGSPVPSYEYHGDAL

The assay has as its target Anoctamin-1 (Mus musculus) (UniProt Q8BHY3). Briefly: TMEM16A chloride channel activators or potentiators, primary screen, cell-based, HTS (AID 623877).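 For B-score: channel opened by trigger with iodide after compound preincubation; score built on the fluorescence ratio of max minus min over baseline; more negative score means more quench and so TMEM16A activation or potentiation.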 The settings on record: HEK293 TMEM16A/YFP-H148Q/I152L, iodide quench fluorescence, at 10 µM; hits give low values.
For the molecule `CC(=O)C1(O)CCC2C3CCC4=C(Cl)C(=O)CCC4(C)C3CCC21C` (stereo not given), the B-score is -5.25 (active).

`C=Cn1ccnc1P(=S)(c1cc(N(CC)CC)ns1)c1nccn1C=C`: the B-score result is “inactive”.

Regarding `Cc1nc2ccccn2c1P(=S)(N1CCCCC1)N1CCCCC1`, the B-score was -9.49 (active).

Regarding `CCN(CC)P(=O)(Oc1cccc(C)c1)N(CC)CC`, the B-score entry is “inactive”.

As to `Cc1cc2ccccn2c1C(C[N+](=O)[O-])c1c(F)cccc1Cl` (stereo not given), the B-score entry was “inactive”.

Regarding `CC1C(=O)OC2CCN3CC=C(COC(=O)C(C)(O)C1(C)O)C23` (stereo not given), the B-score entry is “inactive”.

`Cc1cc(C)cc(NC(=S)NC2CC3CCCC(C2)N3Cc2cccs2)c1` (stereo not given): the B-score result was “inactive”.

As to `COc1ccc(C(=O)C2CN(C)CC2C(=O)c2ccc(OC)cc2)cc1` (stereo not given), the B-score entry was “inactive”.

As for `O=C(CSC1c2ccccc2-c2ccccc21)N/N=C/c1ccccc1`, the B-score entry is “inactive”.

In the case of `Cc1nn(Cc2ccccc2Cl)c(Cl)c1C(=O)OC(C(=O)NC(N)=O)C(C)C` (stereo not given), the B-score result was “inactive”.
